PubChem BioAssay (NCATS)
Inconclusive results are not listed. Active and inactive are the calls of the source. Unless noted, calls come from the whole dose curve; as a rule, active = well fitted curve in the direction sought with a large enough effect; inconclusive = small, poorly fitted or top-dose-only effect, or another doubt; inactive = no such curve, though single readings can be large; an effect the other way counts as inactive or inconclusive.

Key:
[1] = qHTS for differential inhibitors of proliferation of Plasmodium falciparum line 7G8 (AID 1815);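 note: potency is the fitted concentration of half-maximal effect; parasite growth measured after three days of incubation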
[2] = qHTS for differential inhibitors of proliferation of Plasmodium falciparum line GB4 (AID 1816); conditions: Potency: Plasmodium falciparum GB4 proliferation inhibition;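 note: potency is the fitted concentration of half-maximal effect; parasite growth measured after 72 h incubation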
[3] = qHTS for differential inhibitors of proliferation of Plasmodium falciparum line 3D7 (AID 1876); note: potency is the fitted concentration of half-maximal effect
[4] = qHTS for differential inhibitors of proliferation of Plasmodium falciparum line D10 (AID 1877);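 note: potency is the fitted concentration of half-maximal effect; parasites grown with compound for 72 h before DNA staining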
[5] = qHTS for differential inhibitors of proliferation of Plasmodium falciparum line Dd2 (AID 1882); conditions: Potency: Plasmodium falciparum Dd2 proliferation inhibition; note: potency is the fitted concentration of half-maximal effect; nearly all actives have a fitted effect of over 65% in size
Procedure, shortened: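 Dd2-infected erythrocytes (0.3% parasitemia, 2.5% hematocrit final) incubated with compound 72 h at 37 C, 5% CO2; lysed with saponin/Triton buffer containing SYBR Green I, incubated overnight in the dark, then read by fluorescence (485/535 nm). Normalized to 0.29 uM artemisinin and DMSO.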

[6] = qHTS for differential inhibitors of proliferation of Plasmodium falciparum line W2 (AID 1883); conditions: Potency: Plasmodium falciparum W2 proliferation inhibition;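 note: potency is the fitted concentration of half-maximal effect; parasites grown with compound for 72 h before lysis and staining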
[7] = qHTS for differential inhibitors of proliferation of Plasmodium falciparum line HB3 (AID 1886); conditions: Potency: Plasmodium falciparum HB3 proliferation inhibition;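 note: potency is the fitted concentration of half-maximal effect; parasites grown with compound for 72 h before SYBR Green readout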
[8] = Validation screen for inhibitors of Lassa infection (AID 463096; calls by dose curve)
[9] = Cell Viability - LYMP2-011 (AID 969); note: nearly all actives have a fitted effect of over 60% in size
Procedure, shortened: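 2500 cells/well, 5 hr 37 C; compound added, 24 hr 37 C; CellTiter-Glo 30 min RT; luminescence. qHTS concentration-response, Hill-equation AC50. Tetraoctylammonium bromide positive control.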

[10] = Cell Viability - LYMP2-013 (AID 970); note: nearly all actives have a fitted effect of over 55% in size
Procedure, shortened: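 qHTS; 2500 lymphoblastoid cells/well; 5 hr 37 C settle; cpd 24 hr 37 C; CellTiter-Glo, 30 min RT; luminescence. AC50 = Hill fit.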

[11] = Cell Viability - LYMP2-015 (AID 971); note: nearly all actives have a fitted effect of over 55% in size
Procedure, shortened: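 Luminescent ATP read-out (CellTiter-Glo) served as the viability measure after lymphoblastoid cells were exposed to compounds for 24 hours at 37 C. Concentration-response data were fitted with the Hill equation to give AC50.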

[12] = Cell Viability - LYMP2-017 (AID 972); note: nearly all actives have a fitted effect of over 55% in size
Procedure, shortened: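 2500 cells/well, 5 h 37 C; cpd 24 h 37 C in complete medium; CellTiter-Glo, 30 min RT; luminescence (ATP). AC50 via Hill fit, qHTS.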

[13] = Cell Viability - LYMP2-021 (AID 974);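 note: compound exposure lasts 24 hours at 37 °C; nearly all actives have a fitted effect of over 55% in size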; note: potency is the fitted concentration of half-maximal effect
Procedure, shortened: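 Plate 2500 lymphoblastoid cells per well and incubate 5 hr at 37 C. Add compounds over a concentration range and incubate 24 hr at 37 C. Add CellTiter-Glo, wait 30 min at room temperature, read luminescence.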

[14] = Cell Viability - LYMP2-010 (AID 981); note: nearly all actives have a fitted effect of over 55% in size
Procedure, shortened: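 Luminescent ATP signal (CellTiter-Glo) served as the viability read-out. Cells of the human lymphoblastoid line were treated with compound over a concentration range for 24 hours at 37 C, and AC50 values came from Hill-equation modeling.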

[15] = Cell Viability - LYMP2-020 (AID 986); note: nearly all actives have a fitted effect of over 55% in size; note: potency is the fitted concentration of half-maximal effect
Procedure, shortened: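 Luminescent ATP signal (CellTiter-Glo, 30 min at room temperature) is the read-out after 24 h compound treatment of lymphoblastoid cells at 37 C. AC50 values come from Hill-equation fits across concentrations.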

[16] = Cell Viability - LYMP2-022 (AID 987); note: nearly all actives have a fitted effect of over 55% in size
Procedure, shortened: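 qHTS: human lymphoblastoid cells 2500/well; 5 hr 37 C; cpd added; 24 hr 37 C; CellTiter-Glo, 30 min RT; luminescence. AC50 via Hill fit; tetraoctylammonium bromide positive ctrl.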

[17] = Cell Viability - LYMP2-005 (AID 967)
Procedure, shortened: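 CellTiter-Glo luminescence (cellular ATP) read-out; LYMP2-005 lymphoblastoid cells, 2500/well, 5 h pre-incubation, then 24 h compound exposure at 37 C in complete medium. Tetraoctylammonium bromide positive control; AC50 by standard Hill fit.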

[18] = biological target: Estrogen receptor (Homo sapiens) (UniProt P03372); test: qHTS assay for small molecule agonists of estrogen receptor alpha signaling (AID 588514; calls by dose curve; note: nearly all actives have a fitted effect of over 70% in size)
Procedure, shortened: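 Cells were plated at 5000/well, incubated 4 hrs at 37 C, dosed with compound titration series, incubated 18 hrs at 37 C, loaded with CCF4 dye for 2 hrs at RT, then fluorescence was read.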

[19] = qHTS Assay for Identification of Small Molecule Antagonists for NFkB Signaling Pathway (AID 895; active = well fitted inhibition curve with a large enough effect in the signal ratio, with a control signal flat, not every such curve was filed as active; the % refers to the signal ratio)
Procedure, shortened: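 ME-180 NFkB-bla cells (beta-lactamase under NFkB response element), plated overnight, treated with compound then 10 pM TNF alpha (about EC50) for 5 hrs at 37 C. LiveBLAzer FRET read at 460/530 nm emission, 405 nm excitation.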

DFO2036 = test: qHTS profiling for inhibitors of Plasmodium falciparum proliferation (AID 504749); note: nearly all actives have a fitted effect of over 60% in size; conditions: P. falciparum in erythrocytes, SYBR Green DNA, 72 h; series mostly up to 28.7 µM
Procedure, shortened: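 P. falciparum-infected erythrocytes (0.3% parasitemia, 2.5% hematocrit) incubated with compound 72 h at 37 C, 5% CO2. Parasite DNA detected by SYBR Green after lysis, overnight at room temperature; normalised to 0.29 uM artemisinin and DMSO.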

Measured: Potency

Chain of Estrogen receptor (Homo sapiens) (P03372 whole entry, looked up): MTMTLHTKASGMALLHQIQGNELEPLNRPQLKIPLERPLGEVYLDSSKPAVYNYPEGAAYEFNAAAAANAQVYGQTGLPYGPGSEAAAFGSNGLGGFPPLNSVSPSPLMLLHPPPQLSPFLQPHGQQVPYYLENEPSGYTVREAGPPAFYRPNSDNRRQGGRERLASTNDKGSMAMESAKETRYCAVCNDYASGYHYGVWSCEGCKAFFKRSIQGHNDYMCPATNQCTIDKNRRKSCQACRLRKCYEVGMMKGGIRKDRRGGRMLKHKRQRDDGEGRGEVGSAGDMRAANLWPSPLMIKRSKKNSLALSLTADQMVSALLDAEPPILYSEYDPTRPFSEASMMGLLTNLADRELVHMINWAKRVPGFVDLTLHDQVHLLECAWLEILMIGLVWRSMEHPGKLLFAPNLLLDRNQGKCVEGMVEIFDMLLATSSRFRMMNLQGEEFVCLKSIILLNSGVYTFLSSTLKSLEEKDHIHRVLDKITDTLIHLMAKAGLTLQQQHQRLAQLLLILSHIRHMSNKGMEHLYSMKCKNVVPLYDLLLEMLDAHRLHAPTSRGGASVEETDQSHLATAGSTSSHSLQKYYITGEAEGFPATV

CC(C)C[C@H]1C(=O)N2CCCC2[C@]2(O)O[C@](NC(=O)[C@@H]3C=C4c5cccc6[nH]c(Br)c(c56)C[C@H]4N(C)C3)(C(C)C)C(=O)N12 (stereo partly specified)
active: [1] 891 nM | [2] 1780 nM | [3] 2000 nM | [4] 2510 nM | [5] 2000 nM | [6] 1260 nM | [7] 1580 nM
inactive: [8]

O=C(O)COc1ccc(Cl)cc1Cl
inactive: [9] | [10] | [11] | [12] | [13] | [14] | [15] | [16]

C=CCc1ccc2c(c1)OCO2
inactive: [17] | [9] | [10] | [11] | [12] | [13] | [14] | [15] | [16]

CNC(=O)O/N=C/C(C)(C)SC
inactive: [17] | [9] | [10] | [11] | [12] | [18]

c1ccc(N=Nc2ccccc2)cc1
inactive: [17] | [16]

ClC1=C(Cl)C2(Cl)C3C4C=CC(C4)C3C1(Cl)C2(Cl)Cl (stereo unspecified)
active: [13] 63100 nM | [15] 50100 nM

COc1ccc(OC)c([C@H](O)[C@H](C)N)c1
inactive: [19]

C#CCN(C)[C@@H](C)Cc1ccccc1
inactive: [19]

CC(=O)OCC(=O)[C@@H]1CC[C@H]2[C@H]3CC[C@H]4C[C@@H](O)CC[C@]4(C)[C@@H]3C(=O)C[C@@]12C
inactive: DFO2036

CNC(=O)N(C)c1nnc(C(C)(C)C)s1
inactive: [18]

CC(C)N(CC[C@@](C(N)=O)(c1ccccc1)c1ccccn1)C(C)C
inactive: [19] | DFO2036
